A number with no mark means an inactive call. Records with an inconclusive call do not appear. A call without a number means that no potency is given here. The source made the active and inactive calls. Unless noted, calls come from the whole dose curve; as a rule, active = well fitted curve in the direction sought with a large enough effect; inconclusive = small, poorly fitted or top-dose-only effect, or another doubt; inactive = no such curve, though single readings can be large; an effect the other way counts as inactive or inconclusive.
Key:
[1] = biological target: Cytochrome P450 1A2 (Homo sapiens) (UniProt P05177); experiment: p450-cyp1a2 (AID 410; calls by dose curve; note: potency is the fitted concentration of half-maximal effect)
Chain of Cytochrome P450 1A2 (Homo sapiens) (P05177 whole entry, looked up): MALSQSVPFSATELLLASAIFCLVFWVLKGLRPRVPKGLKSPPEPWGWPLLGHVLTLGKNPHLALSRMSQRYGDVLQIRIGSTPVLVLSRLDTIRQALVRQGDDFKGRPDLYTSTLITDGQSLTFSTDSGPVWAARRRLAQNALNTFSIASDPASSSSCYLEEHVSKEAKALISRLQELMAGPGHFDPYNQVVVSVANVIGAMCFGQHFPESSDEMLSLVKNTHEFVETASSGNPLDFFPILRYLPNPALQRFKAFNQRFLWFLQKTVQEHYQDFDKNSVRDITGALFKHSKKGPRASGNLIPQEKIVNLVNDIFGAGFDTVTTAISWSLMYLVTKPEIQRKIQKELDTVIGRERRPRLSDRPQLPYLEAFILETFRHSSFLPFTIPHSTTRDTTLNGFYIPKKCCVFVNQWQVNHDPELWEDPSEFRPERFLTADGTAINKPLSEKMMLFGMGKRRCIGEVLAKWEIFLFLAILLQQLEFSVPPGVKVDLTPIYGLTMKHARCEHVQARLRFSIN
Method in brief: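 Human CYP1A2 (20nM) demethylated Luciferin-ME at its Km (100uM) in 100mM KPO4. After 10 min compound preincubation, NADPH regeneration ran the reaction 60 min at room temperature. Luciferin was read by luminescence, normalized to 57 uM furafylline.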

[2] = biological target: Cytochrome P450 3A4 (Homo sapiens) (UniProt P08684); experiment: qHTS Assay for Activators of Cytochrome P450 3A4 (AID 885); note: nearly all actives have a fitted effect of over 65% in size
Chain of Cytochrome P450 3A4 (Homo sapiens) (P08684 whole entry, looked up): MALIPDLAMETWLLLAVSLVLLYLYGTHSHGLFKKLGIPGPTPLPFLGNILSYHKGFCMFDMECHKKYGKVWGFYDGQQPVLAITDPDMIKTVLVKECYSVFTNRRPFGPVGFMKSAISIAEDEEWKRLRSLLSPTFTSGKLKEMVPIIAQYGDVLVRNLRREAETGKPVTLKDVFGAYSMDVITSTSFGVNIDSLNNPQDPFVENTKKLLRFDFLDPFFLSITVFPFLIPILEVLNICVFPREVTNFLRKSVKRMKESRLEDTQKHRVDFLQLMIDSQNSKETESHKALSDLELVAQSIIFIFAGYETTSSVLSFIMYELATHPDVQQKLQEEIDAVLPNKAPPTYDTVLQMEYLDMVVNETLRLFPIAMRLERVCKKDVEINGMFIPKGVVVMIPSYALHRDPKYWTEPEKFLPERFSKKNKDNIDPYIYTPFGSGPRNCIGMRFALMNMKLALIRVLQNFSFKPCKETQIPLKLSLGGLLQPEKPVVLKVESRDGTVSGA
Method in brief: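 Human CYP3A4 (20 nM) with Luciferin-PPXE at 25 uM (its KM) in 200 mM KPO4; 10 min compound preincubation, then NADPH regeneration and 60 min reaction at RT. Luciferin read by luminescence; normalized to 57 uM ketoconazole full inhibition.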

[3] = biological target: Cytochrome P450 3A4 (Homo sapiens) (UniProt P08684); experiment: qHTS Assay for Inhibitors and Substrates of Cytochrome P450 3A4 (AID 884); note: nearly all actives have a fitted effect of over 50% in size; note: potency is the fitted concentration of half-maximal effect
Method in brief: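 20 nM human CYP3A4 with 25 uM Luciferin-PPXE (at KM) in 200 mM KPO4, preincubated 10 min with compound; NADPH regeneration started a 60 min RT reaction. Luciferin detected by luminescence, normalized to 57 uM ketoconazole as full inhibition.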

| SMILES | Potency [1] | Potency [2] | Potency [3] |
| --- | --- | --- | --- |
| CC1=C(\C=C/C(C)=C/C=C\C(C)=C\CO)C(C)(C)CCC1 | inactive |  |  |
| CCc1c2c(nc3c(C(C)C)cccc13)-c1cccc(=O)n1C2 | 0.398 µM (active) | inactive |  |
| CCc1cccc2nc3c(c([Si](C)(C)C)c12)Cn1c-3cccc1=O | 2.51 µM (active) | inactive |  |
| CCCC/C=C/C(NC(=O)c1cccs1)c1ccccc1 (stereo not given) | 1.58 µM (active) | inactive |  |
| COC(=O)[C@@H]1C[C@H]1[C@@H](NC(=O)c1ccccc1)c1ccccc1 | 5.01 µM (active) |  |  |
| C[C@@]1(C(NC(=O)c2ccc(-c3ccccc3)cc2)c2ccc(Cl)cc2)C[C@H]1C1CCCCC1 (stereo not given in full) | inactive |  |  |
| COC(=O)[C@H](C)[C@H]1C[C@]1(C)[C@H](NC(=O)OCc1ccccc1)c1ccccc1 | 15.8 µM (active) | inactive | 7.94 µM (active) |
| COC(=O)[C@H]1C[C@@H]1[C@H](NC(=O)Oc1ccc(F)cc1)c1ccccc1 | 1 µM (active) | inactive |  |
| CCCC[C@@H]1C[C@H]1C(NC(=O)c1cccs1)c1ccc(Cl)cc1 (stereo not given in full) | 1 µM (active) | inactive | 5.01 µM (active) |
| CCC/C=C(\CCC)C(NS(=O)(=O)c1ccccc1)c1ccc(C(F)(F)F)cc1 (stereo not given) | 12.6 µM (active) | inactive | 6.31 µM (active) |
| CCC/C=C(\CCC)C(NC(=O)Cc1ccccc1)c1ccc(C(=O)OC)cc1 (stereo not given) | 15.8 µM (active) | inactive | 3.98 µM (active) |
| CCCC/C=C/C(NC(=O)c1ccccc1)c1ccccc1 (stereo not given) | 3.98 µM (active) | inactive |  |
| CCC[C@@H]1C[C@@]1(CCC)C(NC(=O)c1ccccc1)c1cccc(Cl)c1 (stereo not given in full) | inactive | inactive |  |
| C=C1C(=O)C=C2CN(C(=O)c3ccccc3)[C@@](Cc3ccc(F)cc3)(C(=O)OC)[C@@H]12 | 15.8 µM (active) | inactive | 7.94 µM (active) |
| CCC/C=C(\CCC)C(NC(=O)c1ccc(C(F)(F)F)cc1)c1ccccc1 (stereo not given) | 25.1 µM (active) | inactive |  |
| COC(=O)c1ccc(C(NC(=O)c2ccccc2)[C@]2(C)C[C@H]2C2CCCCC2)cc1 (stereo not given in full) | inactive | inactive |  |
| CCCC[C@@H]1C[C@H]1C(NC(=O)c1ccco1)c1ccc(Cl)cc1 (stereo not given in full) | 0.794 µM (active) |  | inactive |
| CCCC/C=C/C(NC(=O)C(C)(C)C)c1ccccc1 (stereo not given) | 20 µM (active) | inactive |  |
| CCC/C=C(\CCC)C(NC(=O)OCC(C)C)c1ccc(C(=O)OC)cc1 (stereo not given) | 15.8 µM (active) | inactive |  |
| CCC/C=C(\CCC)C(NC(=O)C(C)(C)C)c1ccc(C(=O)OC)cc1 (stereo not given) | inactive | inactive |  |
| CCC/C=C(\CCC)C(NS(=O)(=O)c1ccc(Cl)cc1)c1ccccc1 (stereo not given) | 12.6 µM (active) | inactive | 7.94 µM (active) |
| CCc1cccc2c(-c3ccccc3)c3c(nc12)OCC3 | 0.316 µM (active) |  |  |
| CCC/C=C(\CCC)C(NS(=O)(=O)c1cccs1)c1ccc(C(=O)OC)cc1 (stereo not given) | 12.6 µM (active) | inactive | 3.16 µM (active) |
| CCC/C=C(\CCC)C(NC(=O)c1ccc(-c2ccccc2)cc1)c1ccc(C(=O)OC)cc1 (stereo not given) | 0.631 µM (active) | inactive |  |
| CCCC[C@@H]1C[C@H]1C(NC(=O)c1ccco1)c1ccccc1 (stereo not given in full) | 2 µM (active) | inactive |  |
| CCC/C=C(\CCC)C(NS(=O)(=O)c1ccc(Cl)cc1)c1ccc(C(=O)OC)cc1 (stereo not given) | 3.16 µM (active) | inactive | 3.98 µM (active) |
| CCc1c2c(nc3cccc(C(C)C)c13)-c1cccc(=O)n1C2 | 0.501 µM (active) | inactive |  |
| CC[C@H]1C2=C3C(CC[C@H]4C(OCc5ccc(F)cc5C(F)(F)F)OC[C@](C)([C@@H]34)N(C(=O)OC(C)(C)C)C2)C(COC(C)=O)C1COC(C)=O (stereo not given in full) | inactive | inactive |  |
